Test results reported in PubChem BioAssay (EPA / NIEHS).
Active and inactive are the calls of the source. Rule for the calls: active = hit-call score of the fitted dose curve at least 0.9, where 1 is the maximum; inactive = score below 0.9.

Read-out: Interleukin 6 (IL6), IL6 (gene 3569)
Assay: LTEA_HepaRG_IL6: Life Technologies and Expression Analysis (LTEA) Assay for Interleukin 6 (IL6) using HepaRG (AID 2283509)
Conditions: mRNA level, 48 h; actives raise or lower the signal
Method: LTEA_HepaRG is a cell based, multiplexed-readout assay that uses HepaRG, a human liver cell line, with measurements taken at 48 hours after chemical dosing on a 96-well plate.LTEA_HepaRG_IL6 is one of 102 assay component(s) measured in the LTEA HepaRG cell culture assay. It is a marker of Inflammation.Data from the assay component LTEA_HepaRG_IL6 was analyzed into 1 endpoint. This assay endpoint, LTEA_HepaRG_IL6, was analyzed with bidirectional fitting relative to DMSO as the negative control and baseline of activity. Using a type of inducible reporter, measures of mRNA induction for gain or loss-of-signal activity can be used to understand regulation of transcription factor activity. To generalize the intended target to other relatable targets, this assay endpoint is annotated to the cytokine intended target family, where the subfamily is interleukins.
A total of 1060 chemcials from the ToxCast library were tested in eight-point concentration-response experiments. Cell culture and cytotoxicity assays were conducted at Thermo Fisher Scientific's Custom Services facility (Madison, WI). A single lot of human HepaRG cells (Thermo Fisher Scientific, Frederick, MD) was used for the cell culture experiments. 96-well format collagen type I coated plates of human HepaRG cells were prepared using established methods. Briefly, cryopreserved HepaRG cells were thawed, plated at a density of approximately 100,000 cells/well in HepaRG Thaw, Plate, and General Purpose media (HPRG770, Thermo Fisher Scientific), and incubated for 48 hours. 0.5% DMSO was selected as vehicle control to balance the requisite need of DMSO in HepaRG cultures to maintain differentiation (for example, baseline metabolism, proportions of hepatocytes vs. cholangiocytes), while enabling further hepatic receptor pathway activation (for example, PXR and CAR) in response to chemical exposure. 48 hours after plating, the culture medium was replaced with HepaRG Serum-Free Incudtion Media. Cells were exposed to each test chemical in duplicate and maintained in CO2 incubators for another 48 hours. Chemical plates were thawed to room temperature and 200x concentrations of treatment groups were prepared. 8-point conentration-reponse curves were made with the highest exposure at 100 uM, followed by half-log dilutions, all in 0.5% DMSO. Each test plate contained variouse controls, induction positive controls (1mM phenobarbital), cytotoxicity positive controls ([…] aflatoxin B1), vehicle controls (0.5% DMSO), and total lysis controls (0.5% DMSO). Cell morphology images were taken using an Essen IncuCyte FLR automated microscope, with six 96-well plates imaged in about 24 minutes. Images were captured and exported and JPEG files. Spent culture media was transfered to black-well plates for the LDH assay, and remaining media was sorted at -80 C for later use. Cells were treated with RLT buffer and frozen until shipped for gene expression analysis. Total RNA was isolated from the cell suspension in 75 uL of Buffer RLT (Qiagen, Germantown, MD 20874) by Quintiles/Expression Analysis (Durham, NC) using a custom isolation procedure. Total RNA from each plate well was transferred to a preamplification plate. Fluidigm's 96.96 Dynamic ArrayTM (Fluidigm, Amsterdam, the Netherlands) technology was used for gene expression analyses by quantitative reverse transcription polymerase chain reaction (qRT-PCR, performed by Quintiles/Expression Analysis, Durham, NC)89. Standard TaqManTM Assays (Applied Biosystems/ThermoFisher Scientific, Foster City, CA) were used to assess the expression of 93 genes selected based on their selectivity and sensitivity to important hepatic receptors known to be modulated by environmental chemicals; importance in human hepatocyte functionality; and hepatotoxicity. […]

SMILES	outcome	AC50
COCCOCCOCCOC	inactive	
CC(C)CCCCCCOC(=O)c1ccc(C(=O)OCCCCCCC(C)C)c(C(=O)OCCCCCCC(C)C)c1	inactive	
CCNc1ccccc1	inactive	
Cc1c(-c2cccnc2)c2ccccc2n1CCCCC(=O)O	inactive	
CCOC(=O)c1ccc(C2CCC(NC[C@H](O)COc3ccc(O)c(NS(C)(=O)=O)c3)CC2)cc1 (stereo not given in full)	inactive	
CCc1cc(SCc2sc(-c3ccc(C(F)(F)F)cc3)nc2CN2CCN(c3ccc(OC)cc3)CC2)ccc1OCC(=O)O		86 µM (active)
CN(C)c1ccc(N=NS(=O)(=O)O)cc1	inactive	
Cc1[nH]cnc1C[C@H]1CCc2c(C)c3ccccc3n2C1=O		84 µM (active)
C1=CCCC=CCCC=CCC1	inactive	
O=C(O)CCN(C1(C(=O)NO)CCCC1)S(=O)(=O)c1ccc(Oc2ccc(F)cc2)cc1	inactive	
Cc1ccc(C)c(O)c1	inactive	
Clc1nc(Cl)c(Cl)c(Cl)c1Cl	inactive	
CC(C)CCO	inactive	
CCCC(=O)OCC	inactive	
CN(C)c1ccc(Cc2ccc(N(C)C)cc2)cc1	inactive	
CC(=O)OCCC(C)C	inactive	
O=C(CCCCCCCCc1cccnc1)N1CCC(C=C(c2ccccc2)c2ccccc2)CC1		22.6 µM (active)
O=C1OC(=O)C2C3C=CC(C3)C12 (stereo not given)	inactive	
O=C(O)c1cccc(Oc2ccccc2)c1	inactive	
CC(=O)OC[C@H]1O[C@@](COC(C)=O)(O[C@H]2O[C@H](COC(C)=O)[C@@H](OC(C)=O)[C@H](OC(C)=O)[C@H]2OC(C)=O)[C@@H](OC(C)=O)[C@@H]1OC(C)=O	inactive	

SMILES	outcome	AC50
CC(C)=CCCC(C)CCO (stereo not given)	inactive	
COCCOc1cc2cc(C(=O)NC3CCN(C(C)C)CC3)n(CC(=O)Nc3ccc(Cl)cn3)c2cn1	inactive	
CC[C@H]1CC[C@H](NCc2cc3c(cc2OC)[C@H]2C[C@H]2C(=O)N3C)[C@H](c2ccccc2)N1	inactive	
COc1ccc(/C=C/S(=O)(=O)NC(=O)c2ccc(C)cc2Cl)cc1	inactive	
CCCCCCc1ccc(O)cc1O	inactive	
CCOc1cccc(-n2cc(C(=O)N3CCN(c4cc(C(=O)O)c5ccccc5c4)CC3)nc2-c2ccc(C)cc2)c1		74.2 µM (active)
CCCN(C1CCN(C(=O)C2CCNCC2)CC1)[C@@H]1CCc2ccc(OC)cc2C1		84.2 µM (active)
O=P(OC(CCl)CCl)(OC(CCl)CCl)OC(CCl)CCl		79.6 µM (active)
CNCc1ccc(NC(=O)c2c[nH]c3c2C(=O)CCC3)cc1	inactive	
CC[C@H](C)C(=O)O[C@H]1C[C@@H](C)C=C2C=C[C@H](C)[C@H](CC[C@@H]3C[C@@H](O)CC(=O)O3)[C@H]21	inactive	
O=C(NS(=O)(=O)/C=C/c1ccccc1)c1ccc(F)cc1Cl	inactive	
Nc1cccc(N)c1	inactive	
Cn1c(=O)c2c(ncn2C)n(C)c1=O	inactive	
Nc1nc2ncc(CNc3ccc(C(=O)N[C@@H](CCC(=O)O)C(=O)O)cc3)nc2c(=O)[nH]1	inactive	
CC(C)CC(C)(O)C#CC(C)(O)CC(C)C (stereo not given)	inactive	
O=C(O)c1cc(N=Nc2ccc(S(=O)(=O)Nc3ccccn3)cc2)ccc1O	inactive	
C=CCCCCCCCCC(=O)O	inactive	
Cn1cnc([N+](=O)[O-])c1Sc1ncnc2nc[nH]c12	inactive	
CCn1nc(Cc2ccccc2)cc1C1CCN(C[C@H]2C[C@H](N(C)[C@@H](C(=O)O)C(C)C)C[C@@H]2c2cccc(F)c2)CC1	inactive	
O=C1CCCCCN1	inactive	
